# Measured values taken from PubChem BioAssay (NCATS).
# Records with an inconclusive call do not appear. The source made the active and inactive calls. Calls come from the whole dose curve; as a rule, active = well fitted inhibition curve with a large enough effect; inconclusive = small, poorly fitted or top-dose-only effect; inactive = flat fitted curve, though single readings scatter.
# Tested on: astro (control astrocytes)
# Assay: Drug repurposing screens with cells derived from glioblastoma tumor samples (AID 1345199); note: nearly all actives have a fitted effect of over 40% in size
# Conditions: viability, ATP luminescence, 48 h; series mostly up to 45.9 µM
# Experimental: CD133+ cells were isolated from GBM patient biopsies and cultured as neurospheres. Neurospheres from four patients were used to screen the NCATS pharmaceutical collection (NPC) library of approved drugs and bioactive compounds. […] The neurospheres were incubated with drugs for 48 hours in 1536-well format, then assayed with an ATP content cell viability assay. […] These hits were cherry picked to confirm activity in the four original GBM lines screened plus three other slower growing GMB lines (unable to yield enough cells for a full primary screen). Variable activities of the confirmed primary hits in the different GBM patient lines were observed. The patient line 206 responded to the greatest number of compounds and line 923 responded to the least amount of active compounds.
row,Structure (SMILES),outcome
1,CN1CCN(C(=O)C2CCCCC2)CC1,inactive
2,CCCNC(C)(C)COC(=O)c1ccccc1,inactive
3,OCC(O)CS (stereo not given),inactive
4,CC(CSC(=O)c1ccccc1)C(=O)N1C[C@@H](Sc2ccccc2)C[C@H]1C(=O)O (stereo not given in full),inactive
5,CCCC(O)C(CC)CO (stereo not given),inactive
6,NC(=O)NS(=O)(=O)c1ccc(N)cc1,inactive
7,CC(=O)Oc1cccc(C)c1,inactive
8,C/C=C1\[C@H]2C=C(C)C[C@]1(N)c1ccc(=O)[nH]c1C2,inactive
9,CCOC(N)=O,inactive
10,CCCCCCCC(=O)OCC(COC(=O)CCCCCCC)OC(=O)CCCCCCC,inactive
11,O=C(O)Cc1ccc(CCNS(=O)(=O)c2ccc(Cl)cc2)cc1,inactive
12,COc1cc(C(=O)NCCCCCC(=O)O)cc(OC)c1OC,inactive
13,CCOC(=O)OC(C)OC(=O)[C@@H]1N2C(=O)[C@@H](NC(=O)[C@H](N)c3ccccc3)[C@H]2SC1(C)C (stereo not given in full),inactive
14,C[C@]1(Cn2ccnn2)[C@H](C(=O)O)N2C(=O)C[C@H]2S1(=O)=O,inactive
15,O=C(O)CCC(=O)O,inactive
16,CN[C@@H]1[C@H](O)[C@H](NC)[C@H]2O[C@@]3(O)C(=O)C[C@@H](C)O[C@H]3O[C@@H]2[C@H]1O,inactive
17,NCc1ccc(S(N)(=O)=O)cc1,inactive
18,Cc1ccsc1/C=C/C1=NCCCN1C,inactive
19,CC(=O)N(CC(O)CN(C(C)=O)c1c(I)c(C(=O)NCC(O)CO)c(I)c(C(=O)NCC(O)CO)c1I)c1c(I)c(C(=O)NCC(O)CO)c(I)c(C(=O)NCC(O)CO)c1I (stereo not given),inactive
20,OCc1ccc(Cl)cc1Cl,inactive

row,Structure (SMILES),outcome
1,CN(C/C=C/C#CC(C)(C)C)Cc1cccc2ccccc12,inactive
2,CCN(CC)CC1CCCCN1CC(=O)N1c2ccccc2C(=O)Nc2cccnc21 (stereo not given),inactive
3,O=C(CCBr)N1CCN(C(=O)CCBr)CC1,inactive
4,NC(N)=NCCN1CCCCCCC1,inactive
5,NC(=O)NC1NC(=O)NC1=O (stereo not given),inactive
6,CCCNC(C)C(=O)Nc1c(C)csc1C(=O)OC (stereo not given),inactive
7,O=C1c2cccc(O)c2C(=O)c2c(O)cccc21,inactive
8,O=C(O)[C@@H]1[C@H]2C[C@H]3c4[nH]c5ccccc5c4CCN3C[C@@H]2CC[C@@H]1O,inactive
9,CC(=O)N1C[C@H](O)C[C@H]1C(=O)O,inactive
10,O=c1[nH]cnc2nc[nH]c12,inactive
11,COC(=O)N/N=C/c1c[n+]([O-])c2ccccc2[n+]1[O-],inactive
12,OCCN1C[C@H](O)[C@@H](O)[C@H](O)[C@H]1CO,inactive
13,O=C(NCCCN1CCOCC1)c1ccc(Cl)cc1,inactive
14,O[C@@H]1CO[C@H]2[C@@H]1OC[C@@H]2O,inactive
15,CCN(CC)CCc1nc(-c2ccccc2)no1,inactive
16,C[N+](C)(C)CC(O)CC(=O)[O-] (stereo not given),inactive
17,CCCCCCCC(=O)OCC(O)CO (stereo not given),inactive
18,CCCCCCCCCCC(CO)CCCCCCCC (stereo not given),inactive
19,CCCCCC(C)N (stereo not given),inactive
20,O=C1CC[C@@H](C(=O)O)N1,inactive
